Assay outcomes from PubChem BioAssay.
VDR inhibitor: blocks the human vitamin D receptor | Potency, µM, usual class: inhibitors | AID 504847 | 0.93% of 400,000 active | VDR-SRC2-3 peptide fluorescence polarization, 2 h | P11473
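Inhibition of the VDR/SRC2-3 peptide interaction is quantified by fluorescence polarization. Compounds (23 nl, pintool) incubate with the reagents for 2 hours at ambient room temperature.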
PLK1 PBD block: inhibitors of human PLK1 polo-box domain binding. Potency, µM, actives largely listed as inhibitors. 2.8% of 360,000 active. AID 720504. Plk1 PBD binding of FITC phosphopeptide, fluorescence polarization; also: series mostly up to about 57 µM; nearly all actives have a fitted effect of over 65% in size
Target sequence (P53350 whole entry, looked up, the tested form may be a part): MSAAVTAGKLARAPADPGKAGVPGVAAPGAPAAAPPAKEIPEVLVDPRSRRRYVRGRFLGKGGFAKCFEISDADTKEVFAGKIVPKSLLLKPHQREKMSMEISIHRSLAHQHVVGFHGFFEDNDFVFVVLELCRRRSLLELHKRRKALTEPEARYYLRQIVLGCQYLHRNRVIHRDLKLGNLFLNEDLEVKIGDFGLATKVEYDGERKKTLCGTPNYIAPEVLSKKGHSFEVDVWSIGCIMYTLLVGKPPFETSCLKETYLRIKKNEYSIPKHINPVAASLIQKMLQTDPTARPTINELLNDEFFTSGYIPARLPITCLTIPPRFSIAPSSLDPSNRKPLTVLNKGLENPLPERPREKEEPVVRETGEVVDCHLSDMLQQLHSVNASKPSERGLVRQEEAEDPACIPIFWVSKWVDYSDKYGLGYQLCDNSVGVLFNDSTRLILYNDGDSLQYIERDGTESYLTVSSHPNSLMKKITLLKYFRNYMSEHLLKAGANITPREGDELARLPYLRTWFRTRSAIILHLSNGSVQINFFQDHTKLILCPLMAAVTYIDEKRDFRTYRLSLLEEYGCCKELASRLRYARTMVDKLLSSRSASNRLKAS
TrxR1 inh: inhibitors of rat thioredoxin reductase 1; O89049; recombinant rTrxR1, NADPH fluorescence consumption, selenite substrate; Potency, µM (titrated, usually from 114 µM), most hits filed as inhibitors; 1% of 390,000 active; also: nearly all actives have a fitted effect of over 65% in size
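Rat TrxR1 (90 nM in the dispensed reagent) was pre-reduced with 400 uM NADPH for 5 min at room temperature, then incubated with compound for 15 min. After 400 uM selenite was added, NADPH fluorescence (Ex 340/Em 450 nm) was followed for 8 min.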
IDH1 R132H inh: inhibitors of human mutant IDH1 R132H | IDH1-R132H enzyme, NADPH consumption, diaphorase/resazurin fluorescence | 0.093% of 390,000 active | O75874 | Potency, µM (series often up to 76.6 µM), actives largely listed as inhibitors | AID 602179; also: nearly all actives have a fitted effect of over 65% in size
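IDH1-R132H (0.5 ug/mL) preincubated 30 min with compound, then NADPH (0.016 mM) and alpha-KG (2 mM) added; 80 min at RT, pH 7.5. Remaining NADPH coupled via diaphorase/resazurin to fluorescence (540/590 nm); concentration-response curves normalized to no-enzyme control.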
Sfp inh: Sfp phosphopantetheinyl transferase inhibition; Biochemical Sfp PPTase activity, qHTS; Potency, µM, hits mostly inhibitors; 3.5% of 310,000 active;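 also: the enzyme is Sfp with the accession as filed and its product quenches rhodamine fluorescence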
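Buffer: 50 mM Hepes-Na pH 7.6, 10 mM MgCl2, 0.01% Nonidet P-40, 0.01% BSA. Enzyme 15 nM, pre-exposed to compound 15 min; substrates then added and fluorescence change tracked over 30 min.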
TrxR1 substrate: is turned over as a substrate by rat TrxR1; AID 588456; 0.01% of 390,000 active; Potency, µM (top dose mostly 114 µM); purified TrxR1 substrate turnover, NADPH consumption readout; O89049; also: nearly all actives have a fitted effect of over 50% in size
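Rat TrxR1, dispensed at 90 nM, was prereduced with 400 uM NADPH (final) for 5 min at ~22 deg C, then incubated with compound 15 min before 400 uM selenite. A first-read NADPH fluorescence drop versus no-compound background flagged substrates.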
Hits are given with their value; . = inactive; ? = inconclusive; / = no result given; [ ] = remark or other dose. Shown are actives, neighbours in structure and some others; about 5.2% of the full set was active somewhere. Calls follow the shape of the dose curve; as a rule, active = well fitted curve in the direction sought with a large enough effect; inconclusive = small, poorly fitted or top-dose-only effect, or another doubt; inactive = no such curve, though single readings can be large; an effect the other way counts as inactive or inconclusive.

SMILES	VDR inhibitor	PLK1 PBD block	TrxR1 inh	IDH1 R132H inh	Sfp inh	TrxR1 substrate
CC(=O)Nc1ncnc2c1c(-c1ccc(Cl)cc1)nn2C(C)(C)C	.	.	.	.	.	.
Cc1cccc(NC(=O)CCSc2nc(C)cc(C)n2)c1	.	.	.	.	.	.
Nc1[nH]c(C(=O)c2ccccc2)c(-c2ccccc2C(F)(F)F)c1C(=O)NCc1ccc(F)cc1	/	.	/	/	/	/
O=S(=O)(NC(=S)NC1CCCCC1)c1ccc(Br)cc1	.	?	2.8µM	.	.	.
CCc1c(C)c(C#N)c2nc3ccccc3n2c1NC	.	.	.	.	.	.
CC1CN(c2ccc(Oc3ccccc3)cc2)c2nc3c(c(=O)[nH]c(=O)n3C)n2C1 (stereo not drawn)	.	27µM	.	.	.	.
CCC(CC)c1nnc(NC(=O)c2ccco2)s1	.	21µM	.	.	?	.
COc1ccc2c(c1)CCCC(Br)C2=O (stereo not drawn)	?	10.6µM	.	.	/	.[11.4 µM]
CN(C(=O)c1ccc(NC(=O)Cc2ccc(NC(=O)C3CCN(C(=O)C4CC4)CC3)cc2)cc1)C1CCCC1	.	.	.	.	/	.
CCOC(=O)c1csc(NC(=O)CSc2nnc(C3CC3)n2C)n1	.	27µM	.	.	.	.
Cc1ccc(S(=O)(=O)CCC(=O)NCc2ccc(Cl)cc2)cc1	.	.	.	.	.	.
COc1cc(C2NC(=O)C(C#N)=C(Nc3cccc(C)c3)S2)ccc1O (stereo not drawn)	31.6µM	?	.	.	20µM	.
CC(=O)NC(c1ccc(F)c(F)c1)c1nc(-c2cccc(C(C)C)c2)cs1 (stereo not drawn)	/	.	/	/	/	/
C/C(=N\NS(=O)(=O)c1ccc(Cl)c([N+](=O)[O-])c1)c1ccc(C)o1	?	?	39.8µM	.	.	.
COc1cccc(CNC(=O)CN2C(=O)COc3ccc(S(=O)(=O)N4CCCCC4)cc32)c1	.	.	.	.	.	.
O=C1C[C@@H](c2ccc(O)cc2)Oc2cc(O[C@@H]3O[C@H](CO)[C@@H](O)[C@H](O)[C@H]3O)cc(O)c21	.	/	/	/	.	/
COc1cccc(C(c2c(O)nc(SC)n(C)c2=O)c2c(O)nc(SC)n(C)c2=O)c1	.	.	?	.	.	.
Cc1csc(N2CCN(c3cc4c(cc3Cl)nc(-c3ccncc3)n4CCCN3CCCC3)CC2)n1	.	.	.	.	?	.
CC(C)CC1OC(=O)C2=CCCCC21 (stereo not drawn)	.	/	/	/	.	/
Cc1c(C(=O)NCc2ccc3c(c2)OCCO3)sc(=O)n1Cc1ccc2c(c1)OCO2	/	.	/	/	/	/
COc1ccc(-n2nnc3c(=O)n(CC(=O)Nc4ccc5c(c4)OCCO5)cnc32)cc1OC	.	.	.	.	.	.
c1ccc(CNc2oc(-c3ccccc3)nc2-c2ccccc2)cc1	14µM	/	/	/	.	/
Oc1ccc(/C=N/n2c(-c3ccco3)csc2=Nc2cccnc2)c(O)c1	.	.	.	.	44.7µM	.
COc1ccc(C2=CC3=C(Br)C(=O)C(C)(OC(=O)c4ccc(Cl)nc4)C(=O)C3=CO2)cc1 (stereo not drawn)	.	12µM	13µM	.	.	.
Cc1cc(C)cc(NC(=O)CSc2ccc(-c3ccccn3)nn2)c1	.	.	.	.	.	.
SMILES	VDR inhibitor	PLK1 PBD block	TrxR1 inh	IDH1 R132H inh	Sfp inh	TrxR1 substrate
O=C(NC(NC(=S)Nc1ccccc1Cl)C(Cl)(Cl)Cl)c1cccc(Cl)c1 (stereo not drawn)	.	?	.	.	.	.
COc1cc(/C=C2\CCCc3c2nc2ccccc2c3C(=O)O)cc(OC)c1O	.	26.7µM	?	.	11.2µM	.
Cc1ccccc1C(=O)NC1(C(F)(F)F)C(=O)Nc2c1c(=O)[nH]c(=O)n2-c1ccc(F)cc1 (stereo not drawn)	.	/	.	.	/	.
N#CCCn1c(=O)c(-c2ccccc2)nc2cnc(OCc3ccccc3)nc21	.	/	/	/	.	/
CCOC(=O)CC1=C(C(=O)OCC)C(c2ccc(OC)cc2OC)C(C#N)=C(N)O1 (stereo not drawn)	.	.	.	.	79µM	.
N#Cc1ccc(CS(=O)(=O)c2nc3ccccc3s2)cc1	?	/	/	/	.	/
CCOC(=O)N1CCN(C(=O)CCSc2ccc(C)cc2)CC1	.	3.4µM	.	.	.	.
COc1cccc(NC(=O)c2ccccc2-c2ccccc2C(=O)O)c1	.	.	.	.	.	.
COc1ccc(/C=C2\CCCc3c2nc2ccccc2c3C(=O)O)cc1OC	/	/	/	/	35.5µM	/
CC1=NN(c2ccccc2)C(=O)/C1=C\c1c(C)[nH]n(-c2ccccc2)c1=O	.	.	.	.	.	.
O=C(OCCOc1cccc(Cl)c1)c1cc(S(=O)(=O)N2CCOCC2)ccc1F	.	.	.	.	/	.
CCC(Sc1nc2ccccc2c2nc(CCc3c(C)n[nH]c3C)nn12)C(=O)Nc1ccccc1F (stereo not drawn)	.	/	.	.	/	.
Cn1c(=O)n(C)c2cc(/C=N/NC(=O)c3ccc(Cl)cc3)ccc21	?	30µM	.	.	.	.
CCOc1ccccc1C=C1SC(=S)N(CC)C1=O	.	.	.[2.29 µM]	.	/	.
Cc1ccc(Cn2c(=N)n(CC(O)COc3ccccc3)c3ccccc32)cc1 (stereo not drawn)	.	.	.	.	22µM	.
CCOC(=O)CSC1=C(C#N)C(=O)NC2(CCCCC2)S1	79.4µM	?	.	.	50.1µM	.
Cc1ccc(C)c(N2CCN(C(=O)c3cc4c(=O)n(Cc5cccs5)ccc4nc3C)CC2)c1	.	/	.	.	/	.
CCCCCCCCN1[C@@H](CC(=O)O)c2cc(C(F)(F)F)ccc2S1(=O)=O	.	.	.	.	/	.
CC1=C(/C=C/C(C)=C\C=C\C(C)=C\C=C\C=C(C)\C=C\C=C(C)\C=C\C2=C(C)C[C@@H](O)CC2(C)C)C(C)(C)C[C@H](O)C1	40µM	/	/	/	?	/
O=[N+]([O-])c1ccc(/C=C2\C=Cc3ccccc32)cc1	/	/	.	/	/	.
COc1ccc2c(c1)c(=O)c(C(=O)c1ccc(C)c(C)c1)cn2CC(=O)Nc1ccc2c(c1)OCCO2	.	/	.	.	/	.
OC(c1cc(F)cc(Cl)c1)c1ncc(-c2ccccc2Cl)[nH]1 (stereo not drawn)	/	.	/	/	/	/
CCOC(=O)c1c(C)oc2c1c(C(c1ccncc1)N1CCOCC1)c(O)c1ccccc12 (stereo not drawn)	?	11µM	?	.	?	.
CCc1nnc(NC(=O)CSc2nc(-c3ccccc3)c(-c3ccccc3)o2)s1	.	.	.	.	.	.
CC(=O)Nc1ccc(N2CCCC2)cc1	.	.	.	.	39.8µM	.
COc1ccc(CCNC(=O)Cn2c(=O)c3sccc3n(CC(=O)Nc3cccc(C(F)(F)F)c3)c2=O)cc1OC	.	/	.	.	/	.
Nc1c(Br)c(=O)[nH]c(=O)n1-c1ccc(F)cc1	.	.	39.8µM	.	.	.
CCc1ccccc1NS(=O)(=O)c1cc(Br)cc2c1N(C(=O)C1CC1)CC2	.	/	.	.	/	.
